From PubChem BioAssay
In the library only some 17% were active in any assay of this set; here they are far more common.
HT1080-NT tox – kills 2HG-producing HT-1080-NT fibrosarcoma cells. HT-1080-NT fibrosarcoma viability, CellTiter-Glo ATP luminescence, 48 h. Potency, µM (doses to about 46.1 µM), without a hit: at the highest dose activity, negative = less viability, most hits filed as cytotoxic. 1.6% of 360,000 active. AID 686970;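 also: NT is the 2HG producing partner of a matched IDH1 knockdown line; 0% = DMSO-treated cells and -100% = media-only wells without cells; nearly all actives have a fitted effect of over 55% in size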
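Viability of the 2HG-overproducing fibrosarcoma line after 48 hours of compound exposure at 37 degrees C was determined by luminescence with CellTiter-Glo, and concentration-effect curves were then fitted and categorized.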
TDP1 cell noCPT – qHTS for Inhibitors of human tyrosyl-DNA phosphodiesterase 1 (TDP1): qHTS in cells in absence of CPT; AID 686978, 2013; 15% of 420,000 active; DT40 Tdp1-/- hTDP1 cells, no CPT, ATP luminescence, 48 h; Potency, µM (top dose mostly 46.2 µM), for inactives: at the highest dose activity change, negative = growth inhibition, usual class: inhibitors; also: % is scaled to controls: 0 for no effect and ±100 for the full control effect; nearly all actives have a fitted effect of over 55% in size
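Cells were dispensed at 400 per well, compounds added by pin tool, plates incubated ≥48 hr at 37 °C, then CellTiter-Glo added for 30 min at room temperature before luminescence reading. Line: DT40 Tdp1-/- complemented with hTDP1; camptothecin omitted.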
TGFb SMAD3 inh – blocks TGF-b signaling; Potency, µM (doses to about 46.1 µM), inactives show at the highest dose activity, negative = inhibition, actives largely listed as inhibitors; 1.2% of 410,000 active; HepG2 CAGA-GFP TGF-b/SMAD3 reporter, GFP fluorescence, 18 h; TGF-beta stimulated, 500 pg/mL final; also: % is scaled to controls: 0 for no effect and ±100 for the full control effect; nearly all actives have a fitted effect of over 65% in size
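Inhibition was scored as loss of TGF-beta-induced (500 pg/mL final, 18 hours, 37 degrees C) GFP in HEPG2 cells carrying a CAGA-GFP reporter, in DMEM with 1% FBS. Well GFP was summed per cell; Activity was normalised to unstimulated and stimulated DMSO wells, then concentration-response fitting.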
TDP1 cell CPT – DT40-hTDP1 cell growth loss with CPT | chicken DT40 Tdp1-/-;hTDP1 cells + 20 nM CPT, ATP luminescence, 48 h | Potency, µM (series often up to 46.2 µM), for inactives: at the top dose activity change, negative = growth inhibition, actives largely listed as inhibitors | 12% of 420,000 active | AID 686979; also: % is scaled to controls: 0 for no effect and ±100 for the full control effect; nearly all actives have a fitted effect of over 55% in size
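Chicken DT40 Tdp1-/- cells complemented with human TDP1, 400 cells/well, exposed to compounds plus 20 nM camptothecin for at least 48 h at 37 C; viability read as ATP content by CellTiter-Glo luminescence.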
HepG2 viability – kills HepG2 cells in TGF-b inhibitor counter-screen. HepG2 CAGA-GFP viability, ATP luminescence, 18 h. Potency, µM (doses to about 46.1 µM), without a hit: at the highest dose activity change, negative = cytotoxicity, actives largely listed as cytotoxic. 0.76% of 410,000 active. AID 588856
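CellTiter-Glo luminescence gave cytotoxicity after 18 hours at 37 degrees C. The cells were HepG2 CAGA-GFP in 1% FBS DMEM, stimulated with 500 pg/mL TGF-beta after compound addition. %Activity was normalised to no-cell wells (complete cell-killing) and DMSO (no toxicity), and curves were fitted and classified.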
HT1080 IDH1KD tx – HT-1080 IDH1 knockdown cell toxicity (counter line). HT-1080 IDH1 knockdown viability, ATP luminescence, 48 h. Potency, µM (highest dose often 46.1 µM), for the others: top-dose activity, negative = toxicity, usual class: cytotoxic. 2% of 360,000 active. AID 686971;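 also: 0% = DMSO wells and -100% = cell-free medium wells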
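HT-1080-IDH1KD cells (IDH1 knocked down), 750/well in RPMI with 5% FBS, treated with compound 48 h at 37 degrees C. Viability by CellTiter-Glo luminescence, normalised to DMSO and no-cell wells; concentration-response curves classed.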
Active calls of the source: *; ? = inconclusive; · = no result given. Calls follow the shape of the dose curve; as a rule, active = well fitted curve in the direction sought with a large enough effect; inconclusive = small, poorly fitted or top-dose-only effect, or another doubt; inactive = no such curve, though single readings can be large; an effect the other way counts as inactive or inconclusive. Potency is read from the fitted curve at half-maximal effect.

SMILES	HT1080-NT tox	TDP1 cell noCPT	TGFb SMAD3 inh	TDP1 cell CPT	HepG2 viability	HT1080 IDH1KD tx
O=C(CN(c1cccc(C(F)(F)F)c1)S(=O)(=O)c1ccccc1)Nc1cccc(Cl)c1	·	14.6µM*	?	16.4µM*	-51.7%	·
CCOC(=O)c1sc2nc3c(SCCC(=O)O)cc(C(=O)c4cc(OC)ccc4O)cn3c(=O)c2c1C	-1.6%	5.17µM*	-27.9%	3.66µM*	-18.9%	7.7%
COc1cccc(Cn2c(=S)[nH]c3ccc(N4CCOCC4)cc3c2=O)c1	-22.7%	-10.3%	16.4%	-14.8%	-12.0%	-22.0%
COc1ccc(CCN2CC(O)=C(c3nc(C)cs3)C2=N)cc1OC	-24.6%	-13.3%	7.2%	-1.3%	-43.7%	-10.0%
CN(C)CCN(C)Cc1ccccc1Sc1cccc2ccccc12	?	8.2µM*	?	9.2µM*	-110.5%	?
c1cc2c(cc1-c1cnc3n1CCC3)OCCO2	?	?	-14.9%	18.4µM*	-13.3%	?
Cn1c(CC(=O)Nc2ccccc2)c(Sc2ccccc2)c2ccccc21	-13.2%	-0.5%	-4.2%	-13.3%	-5.0%	-9.0%
O=C(NCc1cccs1)c1noc2c1CCCC2	?	?	-4.2%	?	-4.0%	17.8µM*
NCc1csc(NC(=O)Nc2cccc(C(F)(F)F)c2)n1	-18.2%	23.1µM*	?	16.4µM*	-48.3%	?
COCCNC(=O)/C(C#N)=C/c1c(N2CCN(c3ccccc3)CC2)nc2c(C)cccn2c1=O	-1.3%	?	5.4%	23.1µM*	-5.3%	7.4%
Cc1ccc(N2C(=O)c3sc4nnc(C)c(=O)n4c3C2=O)cc1	25.4%	-4.9%	20.2%	-24.3%	-17.7%	17.4%
CC1(C(=O)NC2CCN(Cc3ccccc3)CC2)CCN1Cc1cc2ccccc2o1 (stereo unspecified)	-21.3%	-85.1%	-8.9%	?	-45.5%	-12.5%
COc1ccccc1Cn1c(=S)[nH]c2cc(C(=O)NCCN3CCOCC3)ccc2c1=O	1.0%	-18.0%	-22.1%	-5.6%	-1.4%	8.2%
O=C(NCCNC(=O)c1ccc(-c2ccc(Cl)c(Cl)c2)o1)c1cnccn1	-15.2%	14.6µM*	-15.2%	?	5.7%	?
COc1ccc(SC[C@H](Cc2ccccc2)N2CC[C@@H](NC(=O)OCc3ccccc3)CCC2=O)cc1	-0.3%	16.4µM*	?	?	-49.1%	0.1%
